Each structure is given as a SMILES string. Hit rate of the full screen: of about 290,000 compounds, about 1,800 (0.62%) were called active. What follows is part of a selection rich in actives, with near analogues and random picks from the rest. Values without a mark were called inactive. No stated cut-off is given here; in the data, active means inhibition above about 50%; inactive means the rest.

The text below walks through data of PubChem BioAssay AID1566 (Sanford-Burnham Center for Chemical Genomics, 2009).

A short description of this test: NOD2 signaling inhibitors, cell-based, luminescence, uHTS, HEK293 (AID 1566). The note with it: HEK293 NOD2/NF-kB luciferase reporter, at 4 µM, stronger effect = higher value. (In general: Reporter assays use an easily measured gene product as a stand-in for the process of interest.)
`O=C(c1ccc(Oc2ccc([N+](=O)[O-])cc2Cl)cc1)N1CCCC1`: the inhibition (in general, the drop in the measured response relative to a control, in per cent) was 15.1%. The result for `Cc1cc(C2=NNC(=NC3CCCCC3)SC2)c(C)n1-c1c(C)n(C)n(-c2ccccc2)c1=O` reads 2%. Take `O=C(CCCN1C(=O)c2ccccc2C1=O)NCCC1=CCCCC1`: the inhibition is 5.4%. The result for `O=C(N/N=C/c1ccc([N+](=O)[O-])o1)c1cc2c(ccc3ccccc32)o1` reads 12.1%; that for `Nc1nnc(COc2ccccc2)s1`, -4.5%.

For the molecule `CCC(C)(C)c1ccc(OCCCC[n+]2ccc(C)cc2)c(C(C)(C)CC)c1`, the inhibition was 29.7%. As for `O=C(/C=C/c1cccc(Cl)c1)NCc1ccccc1`, the figure is 9.9%; as for `CCOC(=O)N1CCN(C(=O)c2ccc3c(c2)NC(=O)/C(=C/c2ccccc2)S3)CC1`, 9.6%.

In the case of `COc1ccc(Oc2nc3c(c(=O)n(C)c(=O)n3C)n2C)cc1`, the inhibition was 26.2%. The result for `CCN(CC)CCn1c(=S)[nH]c2ccc(Br)cc2c1=O` reads 7.1%. Consider `CCN(CC)CCNC(=O)c1cccc(NC(=O)C(=O)c2ccccc2NC(C)=O)c1`, for which the inhibition is 3.6%.

Consider `Cc1ccc(S(=O)(=O)Nc2ccccc2C(N)=O)cc1`, for which the inhibition is 0.2%. As for `COc1ccc(CCNc2oc(COc3ccccc3)nc2C#N)cc1`, the figure is -27.2%; as for `O=C(CC(Nc1ccccc1Cl)C(=O)O)c1ccccc1` (stereo not given), -21.4%; as for `COc1ccc(-c2nc(-c3ccccn3)no2)cc1`, 84% (active). As for `CCCN1C(=O)/C(=C/c2ccc(C)o2)SC1=Nc1ccc(OCC)cc1`, the figure is 1.9%; as for `CC(C)CC(N)c1cn([C@@H](CCC(=O)O)C(=O)N2CCNCC2)nn1` (stereo not given in full), -7.7%.

On to `Cc1ccccc1NC(=O)N1CCCC(c2nc(-c3ccc(F)cc3)no2)C1` (stereo not given), for which the inhibition is 7.4%. The result for `CCCCN(Cc1ccco1)C(=O)c1cc2c(=O)[nH]c3ccc(C)cc3c2s1` reads 34.9%. Regarding `Cc1noc(C)c1CSCC(=O)OCC(=O)NC1CCCCC1`, the inhibition is 1.1%. As for `Cn1nc(C(=O)N2CCC(C(N)=O)CC2)c2c1-c1ccccc1SC2`, the figure is 12.9%; as for `O=C(Nc1ccc2c(c1)OCO2)c1cc(C2CC2)on1`, -108%. As for `CC1=NNC(=O)C1C(c1ccccc1)C1C(=O)NN=C1C` (stereo not given), the figure is 20.3%; as for `O=S(=O)(c1ccc(F)cc1)N1CCN(Cc2ccccn2)CC1`, 8.3%. As for `COc1ccc(N(CC(=O)NCCC2=CCCCC2)S(=O)(=O)c2ccccc2)c(OC)c1`, the figure is 1.9%. Regarding `O=C(c1ccc(Cl)cc1)n1c(NCc2ccccc2)n[nH]c1=S`, the inhibition was -38.1%. The result for `Cc1ccc2[nH]c(=O)c3cc(C(=O)N(C)C4CCCCC4)sc3c2c1` reads 56.8% (active); that for `CC(C)(C)c1ccc(S(=O)(=O)N2CCC(c3nc4ccc(Cl)cc4[nH]3)CC2)cc1`, -18.9%; that for `O=C(CSCCO)Nc1ccc(C2CCCCC2)cc1`, -8.8%. As for `Cc1nc2ccc(NS(=O)(=O)c3ccc(F)cc3)cc2s1`, the figure is 12.4%. The result for `CCCCC1=CC2=CC(=O)C(C)(OC(=O)CC)C(=O)C2=CN1C1CCCC1` (stereo not given) reads 33.3%; that for `O=C(CSc1ccc(-c2ccc(Cl)cc2)nn1)N1CCCc2ccccc21`, -10.9%.

`COc1cccc(OCCn2c(C)c(/C=N/n3cnnc3)c3ccccc32)c1`: the inhibition is 10.9%.

For the molecule `CCOC(=O)c1c(-c2ccc(C)cc2)csc1NC(=O)CCSc1nnc2ccccn12`, the inhibition was 53.9% (active). The result for `Cc1cc(NC(=O)CN(C)S(=O)(=O)c2cccc(Cl)c2)no1` reads 0.9%; that for `COc1ccc(-n2ncc3c(N4CCC(C)CC4)ncnc32)cc1`, -97.6%; that for `COc1ccc(CCNc2oc(COc3ccccc3F)nc2C#N)cc1OC`, 9.2%. As for `COc1ccc(CN2CCN(Cc3ccc4cc(F)ccc4n3)CC2CCO)c(C)c1C` (stereo not given), the figure is -1.2%.

Regarding `CCn1c(C)c(C(C)=O)c(N2CCN(c3cccc(Cl)c3)CC2)nc1=S`, the inhibition is 15.5%.

Turning to `CN(C(=O)c1cnc(N2CCN(c3ncccn3)CC2)c2ccccc12)c1ccc(Cl)cc1`, the inhibition was 15.1%. The result for `O=C(NC1CCCN(CCc2ccccc2)C1)c1c(F)cccc1F` (stereo not given) reads 4.3%. `CC(CC(=O)Nc1nncs1)c1ccccc1` (stereo not given): the inhibition is 20.2%.

As to `Cc1ccc(NC(=S)N(C)C)cc1C`, the inhibition was -14.4%. As for `COc1ccc(-c2csc(N3CCC(c4ccccc4)CC3)n2)cc1`, the figure is 13.7%; as for `N/C(=N\OC(=O)c1ccccc1)c1ccccn1`, -52.6%. As for `CC(C)Cn1c(=O)c(C(=O)Nc2ccccc2S(N)(=O)=O)c(O)c2ccccc21`, the inhibition was 22.9%.

As for `c1ccc2c(-c3c[nH]c4ccccc34)c3ccccc3nc2c1`, the inhibition is 0%.

With `O=C(COC(=O)c1ccccc1O)Nc1cccc(S(=O)(=O)NC2=NCCCCC2)c1`, the inhibition is 14.9%. Turning to `Cc1sc2ncnc(NCC(O)c3ccc([N+](=O)[O-])cc3)c2c1C` (stereo not given), the inhibition was 51.7% (active). As to `Cc1c(NP(=O)(Oc2ccccc2F)Oc2ccccc2F)c(=O)n(-c2ccccc2)n1C`, the inhibition was 7.9%. For the molecule `COc1ccc(/C=N/n2c(C)nc3ccccc3c2=O)cc1`, the inhibition is -11.4%. Consider `S=C(Nc1cc(Cl)ccc1Cl)Nn1cnnc1`, for which the inhibition is 16.1%. In the case of `COc1cc(/C=C2\SC(=O)N(CCN)C2=O)ccc1OS(=O)(=O)c1cc(C)ccc1C`, the inhibition was -1.9%. The result for `O=C(c1cc(-c2cccc(Cl)c2)on1)N1CCCCCC1` reads -44.3%; that for `COc1ccc(CCC(=O)NNC(=O)c2cc(Cl)ccc2OC)cc1`, -4.6%; that for `C(C#CCCCCCCCCC[n+]1ccccc1)#CCCCCCCCCC[n+]1ccccc1`, 68% (active). In the case of `Cc1ccc2nc(NC(=O)CSCC(=O)OCC(=O)c3ccccc3)sc2c1`, the inhibition was 51.5% (active). The result for `O=C(Cn1nnc(N2CCCC2)n1)N/N=C/c1ccc(Cl)cc1` reads -2.3%.

With `O=C(CN1C(=O)c2ccccc2S1(=O)=O)c1ccc(O)c(O)c1`, the inhibition is 42.4%. As for `CCOC(=O)N1CCN(C(=O)c2ccc(Cn3c(=S)[nH]c4cc(OCC)c(OCC)cc4c3=O)cc2)CC1`, the figure is 43.9%.
